The supplement of paper PMC11732987, “Enantioselective OTUD7B fragment discovery through chemoproteomics screening and high-throughput optimisation” (Communications Chemistry, 2025)

Columns and labels:
Assay in all cases: log2 ratio of Biotin-Ahx-Ub-VS probe labelling (fragment/DMSO); higher = less target engagement (more negative = stronger competition), active = hit call of the paper (q ≤ 0.05, log2 ratio ≤ -1)
Details in all cases: compound concentration: 200 uM; treatment time: 3 h
[1] = biological target: T1, ALG13 (UniProt Q9NP73)
T1 sequence (whole entry): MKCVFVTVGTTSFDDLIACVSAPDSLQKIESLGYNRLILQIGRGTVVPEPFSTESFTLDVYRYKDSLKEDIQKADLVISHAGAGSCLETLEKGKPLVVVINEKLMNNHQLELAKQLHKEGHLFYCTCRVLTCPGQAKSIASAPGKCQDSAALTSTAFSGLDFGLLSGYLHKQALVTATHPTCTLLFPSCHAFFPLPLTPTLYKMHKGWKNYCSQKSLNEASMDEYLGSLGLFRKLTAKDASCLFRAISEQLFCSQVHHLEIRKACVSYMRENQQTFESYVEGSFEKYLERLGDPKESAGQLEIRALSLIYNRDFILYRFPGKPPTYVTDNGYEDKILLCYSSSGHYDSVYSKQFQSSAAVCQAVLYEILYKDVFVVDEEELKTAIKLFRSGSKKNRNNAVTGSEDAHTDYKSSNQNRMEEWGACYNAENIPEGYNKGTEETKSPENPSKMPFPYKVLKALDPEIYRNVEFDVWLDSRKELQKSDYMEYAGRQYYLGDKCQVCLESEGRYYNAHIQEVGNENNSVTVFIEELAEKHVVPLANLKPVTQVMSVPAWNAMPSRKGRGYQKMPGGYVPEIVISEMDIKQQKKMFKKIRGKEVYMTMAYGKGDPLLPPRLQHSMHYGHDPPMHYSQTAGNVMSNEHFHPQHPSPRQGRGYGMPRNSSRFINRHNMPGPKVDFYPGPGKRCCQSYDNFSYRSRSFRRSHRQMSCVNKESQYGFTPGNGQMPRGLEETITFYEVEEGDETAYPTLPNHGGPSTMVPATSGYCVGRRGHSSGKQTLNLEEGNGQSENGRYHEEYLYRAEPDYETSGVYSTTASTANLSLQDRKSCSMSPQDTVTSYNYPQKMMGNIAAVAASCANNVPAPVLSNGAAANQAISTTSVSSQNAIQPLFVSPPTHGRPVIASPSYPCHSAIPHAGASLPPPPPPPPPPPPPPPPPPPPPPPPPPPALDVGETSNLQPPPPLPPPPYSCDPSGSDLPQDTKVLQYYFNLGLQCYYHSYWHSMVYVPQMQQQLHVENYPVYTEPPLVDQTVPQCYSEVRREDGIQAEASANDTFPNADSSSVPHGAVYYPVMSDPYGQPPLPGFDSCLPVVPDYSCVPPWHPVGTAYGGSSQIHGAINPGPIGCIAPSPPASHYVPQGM
How it was run: (§1)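 Each value is an average log2 ratio of fragment to vehicle, tested by unpaired t-test. The underlying Spectronaut label-free quantities were global-median-normalised, and only proteins with ≥2 unique peptides were included. Triplicate HEK293T lysate samples (495 µg) were exposed to fragment at 200 µM or vehicle for 3 h, then to Biotin-Ahx-Ub-VS at 0.5 µM final for 1 h, before NeutrAvidin enrichment of labelled DUBs, LysC and trypsin digestion, and diaPASEF LC-MS/MS.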

[2] = biological target: ATXN3 (UniProt P54252)
Chain of ATXN3 (P54252 whole entry): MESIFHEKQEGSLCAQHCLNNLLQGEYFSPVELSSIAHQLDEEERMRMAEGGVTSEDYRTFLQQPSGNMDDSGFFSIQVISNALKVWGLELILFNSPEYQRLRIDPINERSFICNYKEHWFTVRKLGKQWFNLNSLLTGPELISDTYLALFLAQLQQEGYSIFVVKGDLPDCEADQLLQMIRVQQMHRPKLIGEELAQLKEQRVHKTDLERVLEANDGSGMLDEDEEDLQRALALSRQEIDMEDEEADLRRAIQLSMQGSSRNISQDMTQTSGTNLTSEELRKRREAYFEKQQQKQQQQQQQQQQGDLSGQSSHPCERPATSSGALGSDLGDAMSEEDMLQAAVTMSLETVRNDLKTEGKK
How it was run: as §1

[3] = biological target: T2, BAP1 (UniProt Q92560)
T2 sequence (whole entry): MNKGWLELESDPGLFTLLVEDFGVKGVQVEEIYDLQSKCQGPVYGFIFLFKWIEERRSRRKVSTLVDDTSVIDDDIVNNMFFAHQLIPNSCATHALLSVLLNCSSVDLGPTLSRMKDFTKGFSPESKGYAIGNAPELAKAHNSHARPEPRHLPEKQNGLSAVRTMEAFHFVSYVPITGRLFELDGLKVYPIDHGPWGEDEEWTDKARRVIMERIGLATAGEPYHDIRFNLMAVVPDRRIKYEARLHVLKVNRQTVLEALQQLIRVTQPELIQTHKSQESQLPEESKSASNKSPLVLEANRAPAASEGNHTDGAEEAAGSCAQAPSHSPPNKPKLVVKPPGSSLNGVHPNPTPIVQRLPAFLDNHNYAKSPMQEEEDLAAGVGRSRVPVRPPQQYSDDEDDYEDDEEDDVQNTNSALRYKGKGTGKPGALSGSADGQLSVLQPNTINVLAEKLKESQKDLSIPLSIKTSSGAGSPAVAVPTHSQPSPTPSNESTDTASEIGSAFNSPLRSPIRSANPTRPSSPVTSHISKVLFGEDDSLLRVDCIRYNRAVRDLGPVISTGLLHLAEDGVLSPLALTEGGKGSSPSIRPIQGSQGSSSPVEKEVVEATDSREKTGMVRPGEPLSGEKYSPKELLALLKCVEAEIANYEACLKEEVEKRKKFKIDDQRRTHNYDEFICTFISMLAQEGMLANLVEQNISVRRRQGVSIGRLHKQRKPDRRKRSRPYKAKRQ
How it was run: as §1

[4] = biological target: EIF3F (UniProt O00303)
Chain of EIF3F (O00303 whole entry): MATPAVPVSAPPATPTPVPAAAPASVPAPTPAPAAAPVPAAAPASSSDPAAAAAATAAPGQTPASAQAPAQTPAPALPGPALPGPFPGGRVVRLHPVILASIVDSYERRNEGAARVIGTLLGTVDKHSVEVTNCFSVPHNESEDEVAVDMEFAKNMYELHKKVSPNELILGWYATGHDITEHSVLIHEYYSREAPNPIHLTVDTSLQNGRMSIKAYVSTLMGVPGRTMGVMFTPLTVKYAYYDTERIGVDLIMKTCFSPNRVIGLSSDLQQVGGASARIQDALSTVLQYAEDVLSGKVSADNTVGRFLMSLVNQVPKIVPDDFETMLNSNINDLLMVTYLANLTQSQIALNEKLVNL
How it was run: as §1

[5] = biological target: EIF3H (UniProt O15372)
Chain of EIF3H (O15372 whole entry): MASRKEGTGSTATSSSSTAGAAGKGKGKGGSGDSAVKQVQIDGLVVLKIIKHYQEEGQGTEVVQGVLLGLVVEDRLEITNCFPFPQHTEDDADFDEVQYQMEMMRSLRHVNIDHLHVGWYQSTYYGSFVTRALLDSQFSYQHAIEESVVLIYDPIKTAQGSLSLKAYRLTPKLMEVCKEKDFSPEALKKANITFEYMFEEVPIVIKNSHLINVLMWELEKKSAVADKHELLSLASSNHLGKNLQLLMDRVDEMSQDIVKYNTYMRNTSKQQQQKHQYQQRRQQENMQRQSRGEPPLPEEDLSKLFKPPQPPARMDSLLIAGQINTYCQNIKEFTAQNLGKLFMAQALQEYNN
How it was run: as §1

[6] = biological target: T3, FAM105A (UniProt Q9NUU6)
T3 sequence (whole entry): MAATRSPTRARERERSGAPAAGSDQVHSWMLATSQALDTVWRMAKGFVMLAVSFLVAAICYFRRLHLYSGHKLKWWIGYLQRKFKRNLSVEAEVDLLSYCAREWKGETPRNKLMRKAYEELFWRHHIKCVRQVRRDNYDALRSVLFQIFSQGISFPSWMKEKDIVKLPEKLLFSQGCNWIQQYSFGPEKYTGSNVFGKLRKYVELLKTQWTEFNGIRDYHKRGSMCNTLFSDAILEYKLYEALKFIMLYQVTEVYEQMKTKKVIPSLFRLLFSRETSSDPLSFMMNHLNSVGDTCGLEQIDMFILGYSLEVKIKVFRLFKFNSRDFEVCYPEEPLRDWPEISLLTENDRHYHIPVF
How it was run: as §1

[7] = biological target: OTUB1 (UniProt Q96FW1)
Chain of OTUB1 (Q96FW1 whole entry): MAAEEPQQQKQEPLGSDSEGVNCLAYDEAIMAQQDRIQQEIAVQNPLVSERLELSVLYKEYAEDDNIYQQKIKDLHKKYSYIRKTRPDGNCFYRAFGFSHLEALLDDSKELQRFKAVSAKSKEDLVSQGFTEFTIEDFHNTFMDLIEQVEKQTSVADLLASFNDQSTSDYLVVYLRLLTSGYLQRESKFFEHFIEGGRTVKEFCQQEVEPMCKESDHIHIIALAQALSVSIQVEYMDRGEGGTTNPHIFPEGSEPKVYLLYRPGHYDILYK
How it was run: as §1

[8] = biological target: T4, OTUD4 (UniProt Q01804)
T4 sequence (whole entry): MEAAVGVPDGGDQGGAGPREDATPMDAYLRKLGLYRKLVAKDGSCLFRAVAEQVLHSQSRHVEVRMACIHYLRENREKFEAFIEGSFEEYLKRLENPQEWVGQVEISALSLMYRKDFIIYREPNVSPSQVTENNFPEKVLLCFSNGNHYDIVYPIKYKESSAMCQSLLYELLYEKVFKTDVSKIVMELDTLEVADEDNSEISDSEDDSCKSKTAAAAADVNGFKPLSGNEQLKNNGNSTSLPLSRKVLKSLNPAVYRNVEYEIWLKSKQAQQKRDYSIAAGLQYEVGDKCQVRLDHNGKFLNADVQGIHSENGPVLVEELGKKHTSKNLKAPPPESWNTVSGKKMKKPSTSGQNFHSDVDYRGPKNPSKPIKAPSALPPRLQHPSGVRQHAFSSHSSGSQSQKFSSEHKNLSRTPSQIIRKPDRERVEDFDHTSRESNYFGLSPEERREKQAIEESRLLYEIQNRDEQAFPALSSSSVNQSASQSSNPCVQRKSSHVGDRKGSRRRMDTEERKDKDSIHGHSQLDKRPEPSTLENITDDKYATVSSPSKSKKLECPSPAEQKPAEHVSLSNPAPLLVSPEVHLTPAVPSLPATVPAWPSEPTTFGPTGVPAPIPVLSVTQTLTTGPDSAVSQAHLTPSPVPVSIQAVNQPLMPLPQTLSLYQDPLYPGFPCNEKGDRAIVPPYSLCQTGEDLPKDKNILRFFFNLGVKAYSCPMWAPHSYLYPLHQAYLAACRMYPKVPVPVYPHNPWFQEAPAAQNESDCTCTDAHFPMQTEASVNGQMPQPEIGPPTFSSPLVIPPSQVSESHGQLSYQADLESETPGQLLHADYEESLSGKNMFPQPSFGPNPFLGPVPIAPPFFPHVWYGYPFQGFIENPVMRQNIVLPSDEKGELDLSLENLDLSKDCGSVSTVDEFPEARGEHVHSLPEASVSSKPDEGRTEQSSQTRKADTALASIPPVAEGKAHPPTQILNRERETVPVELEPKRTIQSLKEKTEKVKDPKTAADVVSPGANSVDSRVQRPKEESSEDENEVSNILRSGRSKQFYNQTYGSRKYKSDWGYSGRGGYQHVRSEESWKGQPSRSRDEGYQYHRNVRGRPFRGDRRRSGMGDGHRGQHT
How it was run: as §1

[9] = biological target: T5, OTUD5 (UniProt Q96G74)
T5 sequence (whole entry): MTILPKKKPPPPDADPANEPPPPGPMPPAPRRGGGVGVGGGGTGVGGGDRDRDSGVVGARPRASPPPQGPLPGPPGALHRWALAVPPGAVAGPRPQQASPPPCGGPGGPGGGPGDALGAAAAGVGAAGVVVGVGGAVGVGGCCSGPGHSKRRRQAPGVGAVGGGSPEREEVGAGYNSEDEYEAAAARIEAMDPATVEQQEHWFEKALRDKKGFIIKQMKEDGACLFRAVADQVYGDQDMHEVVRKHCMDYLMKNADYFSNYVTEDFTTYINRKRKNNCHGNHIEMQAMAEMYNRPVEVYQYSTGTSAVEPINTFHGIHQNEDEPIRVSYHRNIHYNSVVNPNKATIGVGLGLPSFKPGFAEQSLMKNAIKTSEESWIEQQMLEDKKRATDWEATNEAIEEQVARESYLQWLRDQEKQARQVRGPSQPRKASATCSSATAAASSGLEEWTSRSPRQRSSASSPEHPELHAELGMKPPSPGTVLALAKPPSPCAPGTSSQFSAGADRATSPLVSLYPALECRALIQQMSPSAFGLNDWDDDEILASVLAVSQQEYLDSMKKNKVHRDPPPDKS
How it was run: as §1

Measured: log2 ratio of Biotin-Ahx-Ub-VS probe labelling

CS(=O)(=O)N1CCCN(C(=O)CCl)CC1
inactive: [1] -0.306 | [2] -0.428 | [3] -0.451 | [4] -0.0174 | [5] 0.332 | [6] -0.12 | [7] -0.478 | [8] -0.3 | [9] -0.335
